Records with an inconclusive call do not appear. Unmarked numbers belong to inactive results. The source made the active and inactive calls. Calls follow the shape of the dose curve; as a rule, active = well fitted curve in the direction sought with a large enough effect in the repeat runs; inconclusive = weak or mixed curves; inactive = no such curve, though single readings can be large; an effect the other way counts as inactive or inconclusive.
Test: A CellTox Green Cytotoxicity Assay to monitor cytotoxicity in HEK293 cells - 16 hour (AID 1224888); also: nearly all actives have a fitted effect of over 35% in size; also: potency is read from the fitted curve at half-maximal effect
Settings: CellTox Green fluorescence; series mostly up to 76.8 µM; activity change: at the top concentration
Outline: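 Homogeneous no-lysis format: HEK293 cell suspension mixed with CellTox Green reagent, seeded, incubated 5 h at 37 C/5% CO2, then dosed by pintool with compound in DMSO.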
% is scaled to controls: 0 for no effect and ±100 for the full control effect.

For `CCCCCCCCCCCCCCCC(=O)NCCO`, the “activity change” value was 7.72% [at 35.3 µM, hits give high values].
With `CCOC(=O)C(=O)c1csc(NC=O)n1` the “activity change” value was 0.438% [at 35.3 µM, hits give high values].
For `Nc1nc(=O)n([C@@H]2O[C@H](CO)[C@@H](O)[C@@H]2F)cc1I`, the “activity change” value was -15.1% [at 35.3 µM, hits give high values].
For `OC(CCN1CCCCC1)(c1ccccc1)c1ccccc1`, the “activity change” value was 4.7% [at 35.3 µM, hits give high values].
In the case of `Cc1nc(C)nc(N2C[C@@H](C)N(c3ccnc([C@@H](C)O)n3)[C@@H](C)C2)n1`, the “activity change” value is reported as 0.296% [at 35.3 µM, hits give high values].
For `COc1ccc(NS(=O)(=O)c2ccc(N)cc2)nn1`, the “activity change” value was 7.16% [at 35.3 µM, hits give high values].
In the case of `O=C(CN1CCN(Cc2ccc3c(c2)OCO3)CC1)N1c2ccccc2Sc2ccccc21`, the “activity change” value is reported as -3.71% [at 35.3 µM, hits give high values].
In the case of `NS(=O)(=O)c1ccc(Cl)c(S(N)(=O)=O)c1`, the “activity change” value is reported as 0.705% [at 35.3 µM, hits give high values].
With `CCN(CC)C(=O)C1CN2CCc3cc(OC)c(OC)cc3C2CC1OC(C)=O` (centres undefined) the “activity change” value was -6.56% [at 35.3 µM, hits give high values].
In the case of `O=C(Oc1ccccc1C(=O)O)c1ccccc1O`, the “activity change” value is reported as 3.15% [at 35.3 µM, hits give high values].
In the case of `C=CCCCCCCCCCCC`, the activity change is reported as -0.692% [at 6.97 µM, hits give high values].
With `COc1cc2c3cc1Oc1cc(ccc1O)C[C@@H]1c4c(cc(OC)c(O)c4Oc4ccc(cc4)C[C@@H]3N(C)CC2)CC[N+]1(C)C` the “activity change” value was 2.4% [at 35.3 µM, hits give high values].
For `C=CCOc1c(Br)cc(C(C)(C)c2cc(Br)c(OCC=C)c(Br)c2)cc1Br`, the “activity change” value was -4.18% [at 35.3 µM, hits give high values].
With `C[C@H](CCC(=O)O)[C@H]1CC[C@H]2[C@@H]3[C@H](O)C[C@@H]4C[C@H](O)CC[C@]4(C)[C@H]3C[C@H](O)[C@]12C` the “activity change” value was -0.717% [at 35.3 µM, hits give high values].
With `Cc1ncc([N+](=O)[O-])n1CC(O)CCl` (centres undefined) the “activity change” value was 1.77% [at 35.3 µM, hits give high values].

Point of comparison: `CN(C)CCCNCCC#N`, “activity change” value 1.09%. Against it:
- C=COCCOCCOC=C — lower, -10.3%
- C=C(C)[C@@H]1CC[C@@H](C)C[C@@H]1O — higher, 2.63%
- CCC(CO)CO — lower, -5.28%
- COc1ccc(N=Nc2cc(C)c(N=Nc3ccc(S(=O)(=O)O)cc3)cc2OC)cc1 — lower, -10.1%
- C1=C\CC/C=C\CC/1 — higher, 10%
- CCCCCC1CCCC(=O)O1 (centres undefined) — lower, -8.78%
- C=C(C)C(=O)OC1CC(C)CC(C)(C)C1 (centres undefined) — higher, 1.4%
- C=C[C@@H](C)CCC=C(C)C — higher, 1.48%
- NC(=O)NNC(N)=O — lower, -0.799%
- CCCCC(C)C(=O)O (centres undefined) — lower, 0.69%
- CCC(C)(CCC(C)C)C(=O)[O-].CCC(C)(CCC(C)C)C(=O)[O-].[Zn+2] (centres undefined) — higher, 3.67%
- CCc1nccnc1C — higher, 2.09%
- SCCSCCS — lower, -3.51%
- FC(F)(F)/C(=N\OCC1OCCO1)c1ccc(Cl)cc1 — higher, 8.48%
- FC(F)(F)c1ccc(Cl)cc1Cl — lower, -0.0604%
- Cc1ccccc1OCC1CO1 (centres undefined) — higher, 10.5%
- CCCCCCCC[Si](OCC)(OCC)OCC — lower, -1.32%
- CC(C)COC(=O)CC(C(=O)OCC(C)C)S(=O)(=O)O (centres undefined) — lower, -15.1%
- CO[Si](CCCCl)(OC)OC — higher, 14.4%

In the case of `O=C(/C=C/c1ccccc1)NCCO`, the Potency is reported as 8.49 µM (active).

Test: qHTS RealTime-Glo MT Cell Viability Assay in HepG2 cells - 0 hour (AID 1224889); also: nearly all actives have a fitted effect of over 50% in size
Settings: RealTime-Glo luminescence; series mostly up to 76.8 µM; activity change, negative = cytotoxicity: at the top concentration
Outline: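 qHTS, HepG2, 600 cells/well, RealTime-Glo (NanoLuc + prosubstrate) added with cells; 5 h preincubation; DMSO compound addition; 37 C; luminescence at 0/8/16/24/32/40 h.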

Point of comparison: `Cc1nc(C)nc(N2C[C@@H](C)N(c3ccnc([C@@H](C)O)n3)[C@@H](C)C2)n1`, “activity change, negative = cytotoxicity” value 13.1% [at 35.3 µM]. Against it:
- CCCCCCCCCCCCCCCC(=O)NCCO — lower, 1.26% [at 35.3 µM]
- Nc1nc(=O)n([C@@H]2O[C@H](CO)[C@@H](O)[C@@H]2F)cc1I — lower, -0.567% [at 35.3 µM]
- OC(CCN1CCCCC1)(c1ccccc1)c1ccccc1 — higher, 21.7% [at 35.3 µM]
- COc1ccc(NS(=O)(=O)c2ccc(N)cc2)nn1 — lower, 1.71% [at 35.3 µM]
- O=C(CN1CCN(Cc2ccc3c(c2)OCO3)CC1)N1c2ccccc2Sc2ccccc21 — lower, 3.22% [at 35.3 µM]
- NS(=O)(=O)c1ccc(Cl)c(S(N)(=O)=O)c1 — higher, 14.9% [at 35.3 µM]
- CCN(CC)C(=O)C1CN2CCc3cc(OC)c(OC)cc3C2CC1OC(C)=O (centres undefined) — lower, 4.35% [at 35.3 µM]
- O=C(Oc1ccccc1C(=O)O)c1ccccc1O — lower, -4.9% [at 35.3 µM]
- CCCCCCCCCCCCCCCCCCN(C)C — lower, -3.95% [at 35.3 µM]
- O=C(/C=C/c1ccccc1)NCCO — lower, -8.56% [at 35.3 µM]
- C=CCOc1c(Br)cc(C(C)(C)c2cc(Br)c(OCC=C)c(Br)c2)cc1Br — lower, 1.85% [at 35.3 µM]
- C[C@H](CCC(=O)O)[C@H]1CC[C@H]2[C@@H]3[C@H](O)C[C@@H]4C[C@H](O)CC[C@]4(C)[C@H]3C[C@H](O)[C@]12C — lower, -21.7% [at 35.3 µM]
- Cc1ncc([N+](=O)[O-])n1CC(O)CCl (centres undefined) — lower, -4.61% [at 35.3 µM]

Point of comparison: `FC(F)(F)c1ccc(Cl)cc1Cl`, “activity change, negative = cytotoxicity” value -17%. Against it:
- C=C(C)[C@@H]1CC[C@@H](C)C[C@@H]1O — higher, 5.71%
- CCC(CO)CO — higher, 0.205%
- C1=C\CC/C=C\CC/1 — higher, 7.58%
- CCCCCC1CCCC(=O)O1 (centres undefined) — higher, 10.7%
- C=C(C)C(=O)OC1CC(C)CC(C)(C)C1 (centres undefined) — higher, -0.212%
- C=C[C@@H](C)CCC=C(C)C — higher, 4.73%
- NC(=O)NNC(N)=O — higher, -0.753%
- CCC(C)(CCC(C)C)C(=O)[O-].CCC(C)(CCC(C)C)C(=O)[O-].[Zn+2] (centres undefined) — higher, 8.26%
- CCc1nccnc1C — higher, 5.46%
- SCCSCCS — higher, -9.28%
- CN(C)CCCNCCC#N — higher, -0.721%
- FC(F)(F)/C(=N\OCC1OCCO1)c1ccc(Cl)cc1 — higher, 10.6%
- Cc1ccccc1OCC1CO1 (centres undefined) — higher, 2.39%
- CCCCCCCC[Si](OCC)(OCC)OCC — higher, -0.672%
- CC(C)COC(=O)CC(C(=O)OCC(C)C)S(=O)(=O)O (centres undefined) — higher, 10.3%
- CO[Si](CCCCl)(OC)OC — higher, -0.678%

In the case of `C=CCCCCCCCCCCC`, the activity change, negative = cytotoxicity is reported as 5.28% [at 6.97 µM].

Test: A CellTox Green Cytotoxicity Assay to monitor cytotoxicity in HepG2 cells - 8 hour (AID 1224890); also: nearly all actives have a fitted effect of over 45% in size; also: potency is read from the fitted curve at half-maximal effect
Settings: CellTox Green fluorescence; series mostly up to 76.8 µM; cytotoxicity increase: at the top concentration
Outline: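 Fluorescent DNA-binding dye, 600 HepG2 cells/well, 5 h preincubation then compound in DMSO; same plates read at 0–40 h, 37 C.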

In the case of `CCCCCCCCCCCCCCCC(=O)NCCO`, the Potency is reported as 6.01 µM (active).
With `O=C(/C=C/c1ccccc1)NCCO` the Potency was 10.7 µM (active).

Point of comparison: `CCC(C)(CCC(C)C)C(=O)[O-].CCC(C)(CCC(C)C)C(=O)[O-].[Zn+2]` (centres undefined), “cytotoxicity increase” value -0.228%. Against it:
- C=COCCOCCOC=C — lower, -0.948%
- C=C(C)[C@@H]1CC[C@@H](C)C[C@@H]1O — higher, 6%
- C1=C\CC/C=C\CC/1 — higher, 5.33%
- CCCCCC1CCCC(=O)O1 (centres undefined) — higher, 8.62%
- C=C(C)C(=O)OC1CC(C)CC(C)(C)C1 (centres undefined) — higher, 1.79%
- C=C[C@@H](C)CCC=C(C)C — lower, -1.95%
- NC(=O)NNC(N)=O — lower, -15%
- CCc1nccnc1C — higher, 1.24%
- SCCSCCS — lower, -1.35%
- CN(C)CCCNCCC#N — lower, -7.59%
- FC(F)(F)/C(=N\OCC1OCCO1)c1ccc(Cl)cc1 — higher, 0.41%
- FC(F)(F)c1ccc(Cl)cc1Cl — higher, 4.26%
- Cc1ccccc1OCC1CO1 (centres undefined) — higher, 5.6%
- CCCCCCCC[Si](OCC)(OCC)OCC — lower, -0.856%
- CC(C)COC(=O)CC(C(=O)OCC(C)C)S(=O)(=O)O (centres undefined) — higher, -0.209%

Point of comparison: `Nc1nc(=O)n([C@@H]2O[C@H](CO)[C@@H](O)[C@@H]2F)cc1I`, “cytotoxicity increase” value -18.7% [at 35.3 µM]. Against it:
- O=C(O)CCNC(=O)c1ccccc1 — higher, 2.45% [at 35.3 µM]
- CCOC(=O)C(=O)c1csc(NC=O)n1 — higher, -12.5% [at 35.3 µM]
- OC(CCN1CCCCC1)(c1ccccc1)c1ccccc1 — higher, -9.79% [at 35.3 µM]
- Cc1nc(C)nc(N2C[C@@H](C)N(c3ccnc([C@@H](C)O)n3)[C@@H](C)C2)n1 — higher, 0.692% [at 35.3 µM]
- COc1ccc(NS(=O)(=O)c2ccc(N)cc2)nn1 — higher, 0.871% [at 35.3 µM]
- O=C(CN1CCN(Cc2ccc3c(c2)OCO3)CC1)N1c2ccccc2Sc2ccccc21 — higher, 4.08% [at 35.3 µM]
- NS(=O)(=O)c1ccc(Cl)c(S(N)(=O)=O)c1 — higher, -5.52% [at 35.3 µM]
- CCN(CC)C(=O)C1CN2CCc3cc(OC)c(OC)cc3C2CC1OC(C)=O (centres undefined) — higher, 4.17% [at 35.3 µM]
- O=C(Oc1ccccc1C(=O)O)c1ccccc1O — higher, 0.7% [at 35.3 µM]
- C=CCOc1c(Br)cc(C(C)(C)c2cc(Br)c(OCC=C)c(Br)c2)cc1Br — higher, -2.63% [at 35.3 µM]
- Cc1ncc([N+](=O)[O-])n1CC(O)CCl (centres undefined) — higher, 0.615% [at 35.3 µM]

Work on `C=CCCCCCCCCCCC` yielded a cytotoxicity increase of 4.2% [at 6.97 µM].
